For 25 compounds, inhibition results are on record in PubChem BioAssay AID1376 (SRMLSC, 2008).

SMILES strings stand for the structures. Among all 220,000 compounds or so, about 530 (0.24%) were called active. Rule as the data show it: active = inhibition above about 13%; inconclusive = no clear call, values can overlap the other calls; inactive = below that. What follows is part of a selection rich in actives, with near analogues and random picks from the rest. Measured potencies and affinities stand elsewhere.

As a reminder, the inhibition is the change of the read-out against control, counted positive when it falls.

Chain of Bifunctional protein GlmU (Mycobacterium tuberculosis (strain ATCC 25618 / H37Rv)) (P9WMN3 whole entry, looked up): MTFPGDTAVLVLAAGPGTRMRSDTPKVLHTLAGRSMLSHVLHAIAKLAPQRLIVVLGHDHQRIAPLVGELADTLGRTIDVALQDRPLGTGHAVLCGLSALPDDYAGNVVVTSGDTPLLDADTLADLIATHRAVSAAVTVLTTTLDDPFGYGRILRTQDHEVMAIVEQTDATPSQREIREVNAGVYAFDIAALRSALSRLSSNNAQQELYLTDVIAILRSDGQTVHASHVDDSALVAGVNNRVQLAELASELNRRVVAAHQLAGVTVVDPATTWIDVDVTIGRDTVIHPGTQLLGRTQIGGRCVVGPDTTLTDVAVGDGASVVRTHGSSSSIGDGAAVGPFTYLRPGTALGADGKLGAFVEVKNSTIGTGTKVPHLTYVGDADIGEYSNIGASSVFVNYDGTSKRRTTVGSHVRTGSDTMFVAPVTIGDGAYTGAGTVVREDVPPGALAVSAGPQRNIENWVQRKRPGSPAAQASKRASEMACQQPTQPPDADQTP

The assay concerns the target Bifunctional protein GlmU (Mycobacterium tuberculosis (strain ATCC 25618 / H37Rv)) (UniProt P9WMN3). As to the kind of experiment: inhibition of mycobacterial GlmU enzyme – biochemical, glucosamine-1-phosphate acetyltransferase (AID 1376).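 Also: 0% = complete reaction with vehicle and 100% = reaction without substrate.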 To be noted: M. tuberculosis GlmU acetyltransferase enzyme assay; active compounds read high;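 tested at 30 µM in the primary screen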.
For the compound `Cc1ccc(C[n+]2cccc(-c3ccccc3)c2)c(C)c1`, the inhibition is -2.52% (inactive).
The result for `O=C(COC(=O)c1c[nH]c(=O)[nH]c1=O)Nc1ccccc1` reads -4.87% (inactive); that for `CN(C(=O)COc1ccccc1C(=O)NCCc1ccccc1)c1ccccc1`, 1.19% (inactive).
The result for `CCOc1cc2c(cc1C=O)OC(C)C2` (stereo not given) reads -3.18% (inactive); that for `CC(=C\c1ccccc1)/C=C1/SC(=S)N(C(C(=O)O)C(C)C)C1=O` (stereo not given), 5.39% (inactive); that for `O=C(Cn1cnc2ccccc2c1=O)N1CCN(c2ccccc2)CC1`, 5.67% (inactive).
As for `Cc1cc(SCC(=O)N(C)CC(=O)Nc2ccc(F)cc2)nc2ccccc12`, the inhibition was 13.3% (active).
Next, `CN1C(=O)NC(=O)/C(=C/c2ccc(C(=O)O)cc2)C1=O`: 2.77% (inactive); `Cc1cccc(S(=O)(=O)Nc2cccc3c2C(=O)c2ccccc2-3)c1`: 2.87% (inactive); `CCOC(=O)CC(=O)CSc1nc(-c2cccnc2)ccc1C#N`: 2.76% (inactive).
The result for `COc1cc(/C=C2\CC/C(=C\c3cc(OC)c(OC)c(OC)c3)C2=O)cc(OC)c1OC` reads -2% (inactive).
With `OCCN1CCN(CC(O)C(F)(F)F)CC1` (stereo not given), the inhibition was 0.82% (inactive).
Turning to `CCC1=C(OC(=O)N(CC)CC)N2C(=O)OC(=NCC3CC3)[C@]2(C)[C@H]2C1=CC[C@H]1C(=O)N(CC)C(=O)[C@H]12`, the inhibition is 1.38% (inactive).
The result for `CC1(C)C(=O)OC(c2ccccc2)C2(CCCC2)C1=O` (stereo not given) reads -6.73% (inactive).
Turning to `Cc1ccc(NC(=O)CN2C(=O)S/C(=C/c3ccc(-c4cccc(C(=O)O)c4)o3)C2=O)cc1`, the inhibition is 13.1% (active).
With `O=c1[nH]c(/C=C/c2cccnc2)c([N+](=O)[O-])c(=O)[nH]1`, the inhibition is -1.57% (inactive).
For `COCCNC(=O)C1CC2Cn3c(nc4cc(C)c(C)cc43)C2N1C` (stereo not given), the inhibition was 1.27% (inactive).
Consider `CC1CN(C(=O)c2ccncc2)CC(C)O1` (stereo not given), for which the inhibition was 2.56% (inactive).
Regarding `COc1ccccc1NC1=C(Cl)C(=O)N(c2ccccc2)C1=O`, the inhibition was 1.83% (inactive).
Next, `O=C1NN(c2ccccc2)C(=O)/C1=C/c1ccc(Sc2ccc(Cl)cc2)o1`: 4.82% (inactive); `Cc1ccc(-c2nnn(CC(=O)N(Cc3ccco3)C(C(=O)NC(C)(C)C)c3ccncc3)n2)o1` (stereo not given): 6.52% (inactive).
The result for `COc1ccc(/C=N/NC(=O)c2ccc(CN3C(=O)c4cccc5cccc3c45)cc2)cc1O` reads -5.54% (inactive); that for `COc1ccc(NC(=O)N(Cc2cccs2)Cc2cc3cc4c(cc3[nH]c2=O)OCO4)cc1`, 1.28% (inactive).
Next, `Cc1nc2ccccc2cc1C(=O)N/N=C/c1cccc([N+](=O)[O-])c1`: 1.15% (inactive); `CCCCOc1ccc(C2CCC(C(C)=O)C(C)C2)cc1` (stereo not given): 13.4% (active).
